Records with an inconclusive call do not appear. Active and inactive are the calls of the source. The calls were made as follows: active = hit-call score of the fitted dose curve at least 0.9, where 1 is the maximum; inconclusive = response in the unintended direction; inactive = score below 0.9.
Legend:
AR (gene 367) [1] = biological target: AR (gene 367) (UniProt P10275); experiment: ACEA_AR_antagonist_80hr: ACEA Biosciences xCELLigence Real-Time Cell Analysis on Androgen Receptor Antagonism for Proliferation (AID 2283787);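 also: 22Rv1 human prostate cancer cells with growth followed by electrical impedance; hits lower the impedance growth signal relative to DMSO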
AR (gene 367), sequence (P10275 whole entry, looked up): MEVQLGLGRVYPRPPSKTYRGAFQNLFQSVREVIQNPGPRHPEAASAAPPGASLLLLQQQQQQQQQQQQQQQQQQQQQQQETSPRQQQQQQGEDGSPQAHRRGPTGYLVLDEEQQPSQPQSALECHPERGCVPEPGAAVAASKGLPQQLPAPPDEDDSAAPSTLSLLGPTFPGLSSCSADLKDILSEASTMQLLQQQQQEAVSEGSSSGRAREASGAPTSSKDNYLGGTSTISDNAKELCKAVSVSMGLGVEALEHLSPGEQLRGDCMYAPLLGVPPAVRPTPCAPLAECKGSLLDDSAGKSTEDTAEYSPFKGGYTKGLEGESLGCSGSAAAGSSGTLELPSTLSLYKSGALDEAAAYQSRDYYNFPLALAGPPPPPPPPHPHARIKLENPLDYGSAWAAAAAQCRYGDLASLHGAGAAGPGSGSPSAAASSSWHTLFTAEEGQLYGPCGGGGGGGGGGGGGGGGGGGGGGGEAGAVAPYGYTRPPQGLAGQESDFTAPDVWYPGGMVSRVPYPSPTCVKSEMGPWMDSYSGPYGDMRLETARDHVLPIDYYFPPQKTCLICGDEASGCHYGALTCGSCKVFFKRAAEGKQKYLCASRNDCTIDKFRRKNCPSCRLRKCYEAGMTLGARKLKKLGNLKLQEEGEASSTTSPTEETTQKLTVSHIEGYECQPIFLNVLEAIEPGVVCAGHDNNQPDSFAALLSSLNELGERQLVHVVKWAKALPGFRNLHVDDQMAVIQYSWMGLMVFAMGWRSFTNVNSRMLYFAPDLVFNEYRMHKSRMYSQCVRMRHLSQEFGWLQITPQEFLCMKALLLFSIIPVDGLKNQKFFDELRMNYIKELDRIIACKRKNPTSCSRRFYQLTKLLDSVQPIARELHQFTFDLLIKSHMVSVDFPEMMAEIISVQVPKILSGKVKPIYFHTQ
Outline: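 Impedance-based real-time growth of 22Rv1 prostate cells, read 80 h after dosing. Eight concentrations, 1:4 series, top 100 uM final (0.5% DMSO), n = 2; signal decrease scored against DMSO.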

[2] = STM_H9_NormalizedViability: Cytotoxicity Assessment at 120 hours in the Stemina devTOX quickPredict H9 human embryonic stem cell (hESC)-based Assay (AID 2283784)
Outline: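 Here, H9 cells received test compound with daily medium renewal. Each plate included methotrexate references (1uM, 5 nM), 0.1% DMSO and media blanks; CellTiter-Fluor RFU was normalized to DMSO.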

AR (gene 367) [3] = biological target: AR (gene 367) (UniProt P10275); experiment: ACEA_AR_agonist_80hr: ACEA Biosciences xCELLigence Real-Time Cell Analysis on Androgen Receptor Agonism for Proliferation (AID 2283783);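 also: hits increase impedance growth signal above DMSO baseline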
Outline: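 Eight concentrations, 1:4 serial dilution from a 100 uM final top, in biological duplicate. Impedance-based real-time growth of 22Rv1 cells after overnight baseline, recorded hourly and read at 80 hours. Controls: testosterone, MG132, assay media.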

[4] = biological target: GAL4 Transcription Factor (Internal Marker), GAL4 (gene 855828) (UniProt P04386); experiment: ATG_GAL4_XSP1: Attagene TRANS-FACTORIAL Multi-Species (XSP1) HepG2 Assay for GAL4 Transcription Factor (Internal Marker) (AID 2283789)
GAL4 Transcription Factor (Internal Marker), GAL4 (gene 855828), sequence (P04386 whole entry, looked up, the tested form may be a part): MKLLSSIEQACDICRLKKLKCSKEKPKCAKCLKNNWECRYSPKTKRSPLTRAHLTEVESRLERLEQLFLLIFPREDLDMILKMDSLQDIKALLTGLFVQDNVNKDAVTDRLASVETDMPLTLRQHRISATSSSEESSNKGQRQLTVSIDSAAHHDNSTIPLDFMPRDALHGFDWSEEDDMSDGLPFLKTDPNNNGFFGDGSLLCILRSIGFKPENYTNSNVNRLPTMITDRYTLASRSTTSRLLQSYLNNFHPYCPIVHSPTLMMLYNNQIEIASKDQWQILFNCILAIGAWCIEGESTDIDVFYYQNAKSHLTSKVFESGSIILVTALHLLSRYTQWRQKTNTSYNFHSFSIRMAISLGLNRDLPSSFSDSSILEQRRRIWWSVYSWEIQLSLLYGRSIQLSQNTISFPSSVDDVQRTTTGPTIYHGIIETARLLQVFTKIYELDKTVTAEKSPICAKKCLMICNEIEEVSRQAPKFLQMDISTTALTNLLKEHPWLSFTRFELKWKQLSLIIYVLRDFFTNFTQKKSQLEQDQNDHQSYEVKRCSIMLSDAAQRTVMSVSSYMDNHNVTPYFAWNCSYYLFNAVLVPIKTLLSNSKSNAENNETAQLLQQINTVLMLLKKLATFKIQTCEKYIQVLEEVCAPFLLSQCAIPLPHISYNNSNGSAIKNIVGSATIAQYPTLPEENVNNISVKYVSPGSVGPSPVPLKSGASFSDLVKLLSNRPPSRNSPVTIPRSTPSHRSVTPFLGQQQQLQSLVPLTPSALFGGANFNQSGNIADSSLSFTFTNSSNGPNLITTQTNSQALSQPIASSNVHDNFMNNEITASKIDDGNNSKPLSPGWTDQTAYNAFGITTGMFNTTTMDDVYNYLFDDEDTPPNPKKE
Outline: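 This background-control endpoint measures GAL4-driven reporter mRNA via RT-PCR and capillary electrophoresis of labelled fragments. Transiently transfected HepG2 cells were treated 24 h, with 3 nM 6-alpha-fluorotestosterone included, and gain-of-signal was fitted against DMSO.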

[5] = ATG_M_19_XSP1: Attagene TRANS-FACTORIAL Multi-Species (XSP1) HepG2 Assay for M19 Transcription Factor (Internal Marker) (AID 2283798)
Outline: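 Readout is reporter mRNA induction quantified via RT-PCR, 6-FAM labeling, HpaI digestion and capillary electrophoresis, fitted in the positive direction versus DMSO baseline. Transfected HepG2 cells exposed 24 h, medium including 3 nM 6-alpha-fluorotestosterone.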

[6] = ATG_M_32_XSP1: Attagene TRANS-FACTORIAL Multi-Species (XSP1) HepG2 Assay for M32 Transcription Factor (Internal Marker) (AID 2283799)
Outline: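 Reporter transcripts from the M32 internal-control unit measured by RT-PCR, FAM labelling, HpaI digestion and capillary electrophoresis after 24 h compound exposure of transfected HepG2, 3 nM 6-alpha-fluorotestosterone included; DMSO baseline, positive-direction fit.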

[7] = biological target: Peroxisome proliferator-activated receptor gamma (Homo sapiens) (UniProt P37231); experiment: ATG_hPPARg_XSP1: Attagene TRANS-FACTORIAL Multi-Species (XSP1) HepG2 Assay for human Peroxisome Proliferator-activated Receptor gamma (PPARg) (AID 2283800)
Peroxisome proliferator-activated receptor gamma (Homo sapiens), sequence (P37231 whole entry, looked up, the tested form may be a part): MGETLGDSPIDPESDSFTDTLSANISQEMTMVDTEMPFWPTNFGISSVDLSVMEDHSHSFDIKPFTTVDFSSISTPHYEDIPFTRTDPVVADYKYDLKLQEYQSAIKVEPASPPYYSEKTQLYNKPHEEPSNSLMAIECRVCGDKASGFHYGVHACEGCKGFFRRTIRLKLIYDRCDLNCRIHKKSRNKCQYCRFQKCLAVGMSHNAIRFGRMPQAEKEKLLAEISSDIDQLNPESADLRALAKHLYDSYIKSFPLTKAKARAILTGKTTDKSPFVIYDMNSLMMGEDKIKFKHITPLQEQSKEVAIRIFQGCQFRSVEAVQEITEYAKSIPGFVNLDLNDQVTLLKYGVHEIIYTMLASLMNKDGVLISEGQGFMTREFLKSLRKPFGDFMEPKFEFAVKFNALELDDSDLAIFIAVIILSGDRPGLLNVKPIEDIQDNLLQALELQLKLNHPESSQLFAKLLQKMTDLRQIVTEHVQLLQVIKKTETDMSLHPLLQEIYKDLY
Outline: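 Reporter mRNA induction, measured by RT-PCR with capillary electrophoresis 24 h after dosing, scored as gain over DMSO. Transfected HepG2 cells express exogenous NR-Gal4 chimeras driving GAL4-UAS reporters; medium includes 3 nM 6-alpha-fluorotestosterone.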

[8] = system: zebrafish Peroxisome Proliferator-activated Receptor gamma (PPARg), gene 557037; experiment: ATG_zfPPARg_XSP1: Attagene TRANS-FACTORIAL Multi-Species (XSP1) HepG2 Assay for zebrafish Peroxisome Proliferator-activated Receptor gamma (PPARg) (AID 2283801)
Outline: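 Trans-activation readout of chimeric zebrafish PPARg–GAL4 in transiently transfected human HepG2 cells, 24 h chemical exposure (medium includes 3 nM 6-alpha-fluorotestosterone). Reporter transcripts measured by RT-PCR and capillary electrophoresis, fitted as gain over DMSO.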

[9] = biological target: mouse Peroxisome Proliferator-activated Receptor gamma (PPARg), Pparg (gene 19016) (UniProt P37238); experiment: ATG_mPPARg_XSP1: Attagene TRANS-FACTORIAL Multi-Species (XSP1) HepG2 Assay for mouse Peroxisome Proliferator-activated Receptor gamma (PPARg) (AID 2283802)
mouse Peroxisome Proliferator-activated Receptor gamma (PPARg), Pparg (gene 19016), sequence (P37238 whole entry, looked up, the tested form may be a part): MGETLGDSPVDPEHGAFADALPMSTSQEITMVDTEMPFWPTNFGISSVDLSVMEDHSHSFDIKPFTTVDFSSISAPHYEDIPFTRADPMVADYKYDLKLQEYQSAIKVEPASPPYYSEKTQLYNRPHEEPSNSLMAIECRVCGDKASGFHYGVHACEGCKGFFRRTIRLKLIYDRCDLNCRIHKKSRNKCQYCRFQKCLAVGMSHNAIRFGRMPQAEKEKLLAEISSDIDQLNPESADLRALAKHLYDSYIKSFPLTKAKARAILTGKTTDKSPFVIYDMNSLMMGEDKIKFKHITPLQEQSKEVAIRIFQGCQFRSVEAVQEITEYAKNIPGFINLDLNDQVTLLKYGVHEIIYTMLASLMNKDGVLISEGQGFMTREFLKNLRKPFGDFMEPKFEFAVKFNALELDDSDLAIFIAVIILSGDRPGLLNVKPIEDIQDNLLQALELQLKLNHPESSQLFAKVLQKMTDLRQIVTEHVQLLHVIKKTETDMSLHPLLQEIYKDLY
Outline: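 Readout is reporter mRNA induction, measured by RT-PCR with 6-FAM labelling, HpaI digestion and capillary electrophoresis, 24 h post-dose relative to DMSO. Transient multi-reporter transfection of human HepG2 with mouse PPARg–GAL4 fusion; 3 nM 6-alpha-fluorotestosterone included.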

[10] = ACEA_ER_AUC_viability: ACEA Biosciences xCELLigence Real-Time Cell Analysis on Estrogen Receptor Agonism for Viability (AID 2283782);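 also: hit means loss of impedance signal meaning reduced cell growth or viability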
Outline: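 Viability endpoint: reduced impedance area under the curve relative to DMSO, recorded by real-time electrode sensing over ~80 h of continuous exposure. Duplicate plates of T47D in hormone-depleted medium; eight concentrations, 1:4 dilutions, 100 uM maximum.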

Cc1ccc(C)c(C)c1
outcome (AR (gene 367) [1]): inactive

CCCCCCCCCCC
outcome (AR (gene 367) [1]): inactive

O=c1c(O)c(-c2ccc(O)c(O)c2)oc2cc(O)cc(O)c12
outcome [2]: inactive

Cc1cc(NC(=O)C(=O)O)cc(C)c1Oc1ccc(O)c2c1CCC2
outcome (AR (gene 367) [3]): inactive
outcome [2]: inactive
outcome (AR (gene 367) [1]): inactive

COc1ccc2c(c1)c(CC(=O)O)c(C)n2C(=O)c1ccc(Cl)cc1
AC50 [2]: 78.1 µM (active)
AC50 (AR (gene 367) [1]): 34.1 µM (active)

O=C(O)Cc1ccccc1Nc1c(Cl)cccc1Cl
AC50 (AR (gene 367) [1]): 70.9 µM (active)

Cc1cccc(Nc2cc(Cl)nc(SCC(=O)O)n2)c1C
outcome [2]: inactive
outcome (AR (gene 367) [1]): inactive

OC[C@@H](O)[C@@H](O)[C@H](O)[C@H](O)CO
outcome [2]: inactive

CC(=O)Oc1ccccc1C(=O)O
outcome (AR (gene 367) [1]): inactive

CC(C)(C)c1cc(O)c(C(C)(C)C)cc1O
outcome [4]: inactive
outcome [5]: inactive
outcome [6]: inactive
AC50 [7]: 160 µM (active)
outcome [8]: inactive
AC50 [9]: 100 µM (active)

Cc1ccc(C)c(O)c1C
outcome [10]: inactive
outcome (AR (gene 367) [1]): inactive

C=CCOC(=O)c1ccccc1C(=O)OCC=C
outcome [2]: inactive

Cc1c(C(=O)O)c(O)cc2c1C(=O)c1c(O)c([C@@H]3O[C@H](CO)[C@@H](O)[C@H](O)[C@H]3O)c(O)c(O)c1C2=O
outcome [2]: inactive

COC(=O)c1ccc(O)cc1
outcome [2]: inactive

O=c1[nH]cc(F)c(=O)[nH]1
AC50 [2]: 3.17 µM (active)

Cc1ccc(N(C)C)cc1
outcome (AR (gene 367) [1]): inactive

COCCOCCOC
outcome (AR (gene 367) [3]): inactive
outcome [2]: inactive
outcome (AR (gene 367) [1]): inactive

CC(CO)OC(C)CO (configuration not stated) (tested in a mixture with another compound)
outcome [2]: inactive

Cc1cccc([N+](=O)[O-])c1C
outcome (AR (gene 367) [1]): inactive

COc1cc(C=O)ccc1O
outcome (AR (gene 367) [3]): inactive

Source: PubChem BioAssay (EPA / NIEHS)
